About 83,000 compounds went through this panel and 20% of them were active in at least one assay; those are over-represented in the sample as a whole.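 Compound tested at a single concentration for 48 hours in 96-well plates; a percent growth value below 10 was scored as active.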 Calls of active or inactive are those of the source.

In one assay the test system is SR leukemia. In words: NCI-60 one-dose screen, 48 h (100 = growth as untreated, 0 = no growth, -100 = all killed). The settings on record: 10 µM unless noted.
With `O=S1(=O)C=C(c2ccccc2)C(c2ccccc2)=C1`, the growth is -3.82% (active).

For the compound `O=C(O)COc1ccc(Cl)c(Cl)c1`, the growth was 93.7% (inactive).

On to `O=C1/C(=C/c2ccccn2)NC(=S)N1c1ccccc1Cl`, for which the growth is 19.3% (inactive).

With `CCS/C(Nc1ccccc1)=C(\C#N)C(=O)Nc1ccc(OC)cc1`, the growth is 6.62% (active).

As to `COc1ccc(C(=O)N2c3ccccc3Sc3ccccc32)c(C(F)(F)F)c1`, the growth is 16.3% (inactive).

For `Cc1ccc(-c2csc(NC(=O)c3ccccc3CN3C(=O)c4ccccc4C3=O)n2)cc1`, the growth was 103% (inactive).

As to `CNC(=O)c1cc(Oc2cccc3nc(NC(=O)Nc4cc(C(F)(F)F)ccc4Cl)ccc23)ccn1`, the growth is 48.2% (inactive).

The subject of another assay is RPMI-8226 leukemia. The assay is described as above. As to conditions: 10 µM unless noted.
On to `CC(=O)OC[C@]12CC[C@@H]([C@@H](C)c3nnc(-c4ccncc4)o3)[C@@H]1[C@H]1CC[C@@H]3[C@@]4(C)CC[C@H](OC(C)=O)C(C)(C)[C@@H]4CC[C@@]3(C)[C@]1(C)CC2`, for which the growth is 47.4% (inactive).

Consider `CN(Cc1ccccc1)c1nc(Cl)c(C2CC(c3ccccc3)=NN2c2ccccc2)s1` (stereo not drawn), for which the growth is 84.8% (inactive).

For the compound `CSc1nc(C)c([N+](=O)[O-])c(N)n1`, the growth is 78.4% (inactive).

Consider `CN1CCN(Cc2ccc(NC(=O)c3cncc(C#Cc4cnc(N)c5ccc(F)cc45)c3)cc2C(F)(F)F)CC1`, for which the growth was 4.27% (active).

As for `CN1CCN(C(=O)[C@@]2(C)CC[C@]3(C)CC[C@]4(C)C(=CC[C@@H]5[C@@]6(C)CCC(=O)NC(C)(C)[C@@H]6CC[C@]54C)[C@@H]3C2)CC1`, the growth was 20.6% (inactive).

Turning to `COc1ccc(/C=C2\CN(C(=O)C(Cl)Cl)C/C(=C\c3ccc(OC)cc3)C2=O)cc1`, the growth is -14.3% (active).

The values are drawn from PubChem BioAssay (NCI).
